High-throughput results deposited in PubChem by National Center for Advancing Translational Sciences (NCATS).
G9a block: G9a (human) methyltransferase inhibition; Q96KQ7; G9a H3K9 monomethylation, AlphaScreen, 2 h; Potency, µM (highest dose often 102 µM), for the others: top-dose activity, negative = inhibition, usual class: inhibitors; hit rate 8.8% among 350,000; AID 504332; note: potency is the fitted concentration of half-maximal effect; nearly all actives have a fitted effect of over 75% in size
Target sequence (Q96KQ7 913-1193 limits assumed): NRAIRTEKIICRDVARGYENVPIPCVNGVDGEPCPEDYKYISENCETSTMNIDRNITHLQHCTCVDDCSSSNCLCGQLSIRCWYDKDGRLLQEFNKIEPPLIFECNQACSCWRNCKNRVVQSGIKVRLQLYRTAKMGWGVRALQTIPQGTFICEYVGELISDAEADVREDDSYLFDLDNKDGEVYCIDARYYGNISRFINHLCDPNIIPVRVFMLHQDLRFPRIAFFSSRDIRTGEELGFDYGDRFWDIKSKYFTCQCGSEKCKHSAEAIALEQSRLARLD
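Readings reflect AlphaScreen signal from monomethyl-H3K9 antibody detection. HMT at 20 nM; substrate b-H3K9 500 nM; cofactor SAM 20 uM; 2 h RT reaction; compounds tested as titrations in qHTS with 15 min preincubation.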
PLK1 PBD inh: blocks phosphopeptide binding to human PLK1 polo-box domain; P53350; Plk1 PBD binding of FITC phosphopeptide, fluorescence polarization; Potency, µM, without a hit: max response, negative = inhibition, usual class: inhibitors; hit rate 2.8% among 360,000; AID 720504; note: potency is the fitted concentration of half-maximal effect; series mostly up to about 57 µM; nearly all actives have a fitted effect of over 65% in size
CCT chaperon mod: modulators of cytosolic chaperonin (CCT/TRiC) activity; activity change, % (test concentration not listed), hits read low; purified chaperonin ATPase assay, HTRF ADP detection, 30 min; hit rate 0.3% among 360,000; AID 651819; in the data active = activity change below about -30%
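Nucleotide hydrolysis assay: TRiC at 20–40 nM final (set by batch activity) with 10 uM ATP, 30 min at 37 °C, in presence of 76 uM compound. Detection by competitive ADP HTRF, 30 min ambient.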
VDR inh: vitamin D3 receptor (human) inhibition; P11473; Potency, µM, for the others: max response, negative = inhibition, actives largely listed as inhibitors; AID 504847; VDR-SRC2-3 peptide fluorescence polarization, 2 h; hit rate 0.93% among 400,000; note: potency is the fitted concentration of half-maximal effect
Target sequence (P11473 whole entry, looked up): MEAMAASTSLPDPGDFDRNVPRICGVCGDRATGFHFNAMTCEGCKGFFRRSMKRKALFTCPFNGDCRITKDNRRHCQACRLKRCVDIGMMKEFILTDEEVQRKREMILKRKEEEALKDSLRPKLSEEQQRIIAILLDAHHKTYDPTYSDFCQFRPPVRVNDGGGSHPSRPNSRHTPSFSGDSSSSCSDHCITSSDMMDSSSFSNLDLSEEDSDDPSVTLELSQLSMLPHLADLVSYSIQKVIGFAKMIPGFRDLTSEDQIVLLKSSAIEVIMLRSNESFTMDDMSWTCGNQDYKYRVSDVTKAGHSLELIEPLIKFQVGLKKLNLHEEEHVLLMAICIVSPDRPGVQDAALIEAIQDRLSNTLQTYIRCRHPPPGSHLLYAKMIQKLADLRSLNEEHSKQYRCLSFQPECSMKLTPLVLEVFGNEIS
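Inhibition of the VDR/SRC2-3 peptide interaction is quantified by fluorescence polarization. Compounds (23 nl, pintool) incubate with the reagents for 2 hours at ambient room temperature.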
Sfp inh: inhibitors of Bacillus subtilis Sfp phosphopantetheinyl transferase. AID 1490. Potency, µM, for the others: largest response in the series, negative = inhibition, usual class: inhibitors. Biochemical Sfp PPTase activity, qHTS. hit rate 3.5% among 310,000;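 note: the enzyme is Sfp with the accession as filed and its product quenches rhodamine fluorescence; potency is the fitted concentration of half-maximal effect; 0% = enzyme reaction without inhibitor and -100% = no enzyme wells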
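Sfp 15 nM + cpd, 15 min RT; start w/ rhodamine-CoA 5 uM, BHQ-2-YbbR 12.5 uM (final); 50 mM Hepes pH 7.6, 10 mM MgCl2, 0.01% NP-40, 0.01% BSA; read 525/598 nm at 0 and 30 min.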
Mm-Cpn inhibitor: inhibitors of Methanococcus maripaludis chaperonin TRiC (MmCpn); purified Mm-Cpn ATPase, ADP Transcreener TR-FRET; Potency, µM (highest dose often 76.9 µM), inactives show top-dose activity, negative = inhibition, usual class: inhibitors; hit rate 0.031% among 330,000; AID 504842; note: potency is the fitted concentration of half-maximal effect; nearly all actives have a fitted effect of over 80% in size
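25 nM Mm-CPN + cpd, 10 min 37°C; + 10 uM ATP, 30 min 37°C; buffer 30 mM Tris pH 7.4, 100 mM KCl, 5 mM MgCl2, 1 mM DTT; Transcreener ADP HTRF detection 30 min RT.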
* marks the source's active call; other numbers are inactive results; ! = a repeat was not active; [ ] = dose if it differs, or a comment. This is a sample that favours compounds with a hit; in the whole collection about 10% have one here. Unless noted, calls come from the whole dose curve; as a rule, active = well fitted curve in the direction sought with a large enough effect; inconclusive = small, poorly fitted or top-dose-only effect, or another doubt; inactive = no such curve, though single readings can be large; an effect the other way counts as inactive or inconclusive. Unless noted, % is set by controls: 0 for no effect and ±100 for the full control effect.

COC(=O)c1ccc(NC(=O)N2CCC(CN3CCc4ccccc4C3)CC2)cc1 was read as G9a block -25%[59 µM] and VDR inh 21%.
Screening CCOc1ccc(Br)cc1/C(C)=N\NC1=NCCN1 returned G9a block 56µM*, PLK1 PBD inh 1%, CCT chaperon mod -2, VDR inh 1%, Sfp inh 4% and Mm-Cpn inhibitor -1%.
Cc1cc(C)n(-c2nc3ccccc3nc2Nc2ccc(N(C)C)cc2)n1 was read as G9a block 1.8µM* and VDR inh -14%.
`COc1cc(C(=O)Nc2nnc(C(C)(C)C)s2)c([N+](=O)[O-])cc1OC` gave G9a block 10µM*, PLK1 PBD inh inconclusive, CCT chaperon mod 1, VDR inh -16%, Sfp inh -57% and Mm-Cpn inhibitor -2%.
For CN(C)c1ccc(/C=C(/C#N)C(=O)NCc2ccccc2)o1 the results were G9a block 3.5µM*, PLK1 PBD inh -13%, CCT chaperon mod -3, VDR inh -11%, Sfp inh 3% and Mm-Cpn inhibitor -9%.
`N#Cc1nc(-c2ccc(COc3ccccc3)o2)oc1N1CCN(c2ccccc2)CC1` gave G9a block inconclusive and VDR inh 8%.
`COc1cc(/C=N/N2CCN(C3c4ccccc4-c4ccccc43)CC2)cc(OC)c1O` gave G9a block 1.6µM*, PLK1 PBD inh 4%, CCT chaperon mod 0, VDR inh -8%, Sfp inh 40µM* and Mm-Cpn inhibitor 4%.
For CCOc1ccc(NC(=O)NCC2CCN(c3ccc(OC)cc3)C2)cc1 (stereo unspecified) the results were G9a block 1µM*, PLK1 PBD inh 1%, CCT chaperon mod 0, VDR inh 10%, Sfp inh -8% and Mm-Cpn inhibitor -1%.
Clc1cccc(-c2csc(-c3nc(-c4ccc(Br)s4)cs3)n2)c1 was read as G9a block 16%[59 µM] and VDR inh -11%.
`O=C(N/N=C/c1c(O)ccc2ccccc12)c1ccc(CO)nc1` gave G9a block 56µM*, PLK1 PBD inh 38%, CCT chaperon mod -2, VDR inh -7%, Sfp inh 13% and Mm-Cpn inhibitor -5%.
Screening COc1ccc(N2CCN(C(=O)CSc3nnc4c(C)cc5cc(C)ccc5n34)CC2)cc1 returned G9a block 45µM*, PLK1 PBD inh -4%, CCT chaperon mod -1, VDR inh 18%, Sfp inh 4% and Mm-Cpn inhibitor 3%.
O=C1CCCCCCCN1Cc1ccccc1 was read as PLK1 PBD inh -5%, CCT chaperon mod -1 and VDR inh -4%.
`Cc1c(C(=O)N2CCN(Cc3ccc4c(c3)OCO4)CC2)sc2ncnc(N3CCN(c4ccccc4F)CC3)c12` gave PLK1 PBD inh 3%, CCT chaperon mod -74*, VDR inh -7%, Sfp inh 0% and Mm-Cpn inhibitor -5%.
`COc1ccc(S(=O)(=O)Cc2ccc(C(=O)NC(C)C)o2)cc1` gave G9a block 10%, PLK1 PBD inh 21µM*, CCT chaperon mod -1, VDR inh inconclusive, Sfp inh -14% and Mm-Cpn inhibitor 2%.
Screening Cc1cccc(-c2nc(SCC(=O)Nc3cccc(C(F)(F)F)c3)n3[nH]c(=O)cc3n2)c1 returned G9a block 11%[59 µM] and VDR inh 8%.
`COc1ccc(CN(C(=O)/C=C/C(=O)c2ccc(OC)cc2O)C(C(=O)NC2CCCCC2)c2ccncc2)cc1` (stereo unspecified) gave G9a block -7%[59 µM], PLK1 PBD inh -1%, CCT chaperon mod 1, VDR inh -22%, Sfp inh -3% and Mm-Cpn inhibitor -1%.
`S=C(NCc1ccncc1)Nc1ccc(Br)cc1Cl` gave G9a block inconclusive, PLK1 PBD inh -10%, CCT chaperon mod -16, VDR inh 6%, Sfp inh 0% and Mm-Cpn inhibitor 3%.
Screening CC(C)CCOc1ccc(C(=O)NCC(c2ccco2)N(C)C)cc1 (stereo unspecified) returned G9a block 50µM*, PLK1 PBD inh -2%, CCT chaperon mod -2, VDR inh -12%, Sfp inh 3% and Mm-Cpn inhibitor 2%.
For Cc1cccc(NC(=O)C(=O)NNC(=O)c2ccc(C(C)(C)C)cc2)c1 the results were G9a block inconclusive, PLK1 PBD inh -4%, CCT chaperon mod 2, VDR inh -1%, Sfp inh 23% and Mm-Cpn inhibitor -1%.
Screening CCOc1ccc(CNC(=O)c2ccc(-c3nc(CS(=O)(=O)c4ccccc4)c(C)o3)cc2)cc1 returned G9a block -25%[59 µM] and VDR inh 17%.
C(=N\c1nccs1)/c1c[nH]c2ccccc12 was read as G9a block inconclusive, PLK1 PBD inh -23%, CCT chaperon mod 2, VDR inh 9% and Sfp inh 45µM*.
`COc1ccccc1C1/C(=C(\O)c2ccc3c(c2)OCCO3)C(=O)C(=O)N1CCCn1ccnc1` (stereo unspecified) gave G9a block 40µM*, PLK1 PBD inh 0%, CCT chaperon mod 0, VDR inh -1%, Sfp inh -2% and Mm-Cpn inhibitor 0%.
COc1ccc2c(c1)c1c(c(=O)n(-c3ccccc3)c(=O)n1CC(=O)NCCC1=CCCCC1)n2C was read as G9a block 3%[59 µM] and VDR inh 0%.
O=C(Nc1ccc2ccccc2c1)c1cccc2ccccc12 was read as PLK1 PBD inh -3%, CCT chaperon mod -12 and VDR inh 18%.
CNCCCC12CCC(c3ccccc31)c1ccccc12 was read as G9a block 71µM*!, PLK1 PBD inh inconclusive, CCT chaperon mod 1, VDR inh -4%, Sfp inh 89µM*! and Mm-Cpn inhibitor 3%.
COc1cc(/C=C2\CC/C(=C\c3ccc(OCCO)c(OC)c3)C2=O)ccc1OCCO was read as G9a block 45µM*, PLK1 PBD inh 2%, CCT chaperon mod 0, VDR inh -4%, Sfp inh -16% and Mm-Cpn inhibitor -2%.
For COC(=O)C(=C/C(C)=C/c1cccs1)C(=O)OC the results were G9a block 2%, PLK1 PBD inh 19µM*, CCT chaperon mod 1, VDR inh -13%, Sfp inh 5% and Mm-Cpn inhibitor -2%.
